Results: the supplement of paper PMC9942566
Where a name gives a salt, the structure may show the parent alone. ± gives the standard deviation of the averaged measurements.

System: Serratia marcescens K904 PosmB-luxCDABE reporter (pMQ747)
Experiment: PosmB-lux reporter fold induction (RLU/OD600 relative to no-compound control), highest over Biolog concentrations; higher = stronger reporter activation
Conditions: Biolog plate: PM11; well positions: C1-4; ΔrcsB mutant CMS5177; 4 h
Experimental: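 Serratia marcescens K904 (wild type) or its isogenic ΔrcsB mutant, carrying the Rcs-dependent PosmB-luxCDABE reporter plasmid pMQ747, was grown in LB at OD600 0.1 in Biolog Phenotype MicroArray plates PM11-20 for 4 h at 30-32°C. Each compound is present at 3-4 proprietary concentrations (not stated); per the Fig. S1 legend the value given is the highest fold over those wells. Three independent trials.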

Compound | PosmB-lux reporter fold induction
Cc1c(N)nc([C@H](CC(N)=O)NC[C@H](N)C(N)=O)nc1C(=O)N[C@H](C(=O)N[C@H](C)[C@@H](O)[C@H](C)C(=O)N[C@H](C(=O)NCCc1nc(-c2nc(C(=O)NCCC[S+](C)C)cs2)cs1)[C@@H](C)O)[C@@H](OC1OC(CO)C(O)C(O)C1OC1OC(CO)C(O)C(OC(N)=O)C1O)c1cnc[nH]1 (stereo not given in full) [Bleomycin] | 0.988 ± 0.1

Same assay, conditions: Biolog plate: PM11; well positions: G9-12; ΔrcsB mutant CMS5177; 4 h

Compound | PosmB-lux reporter fold induction
O=[Te]([O-])[O-].[K+].[K+] [Potassium tellurite] | 1.14 ± 0.19

Same assay, conditions: Biolog plate: PM13; well positions: B9-12; ΔrcsB mutant CMS5177; 4 h

Compound | PosmB-lux reporter fold induction
CCn1cc(C(=O)O)c(=O)c2cc3c(cc21)OCO3 [Oxolinic acid] | 4.3 ± 0.48

Same assay, conditions: Biolog plate: PM13; well positions: C9-12; ΔrcsB mutant CMS5177; 4 h

Compound | PosmB-lux reporter fold induction
[K+].[K+].[O]=[Cr](=[O])([O-])[O-] [Potassium chromate] | 1.87 ± 0.86

Same assay, conditions: Biolog plate: PM13; well positions: E5-8; ΔrcsB mutant CMS5177; 4 h

Compound | PosmB-lux reporter fold induction
CN[C@@H]1[C@@H](O)[C@@H](O[C@@H]2[C@@H](O)[C@H](O[C@H]3O[C@H]([C@@H](C)O)[C@@H](O)[C@H](O)[C@H]3N)[C@@H](N)C[C@H]2N)OC[C@]1(C)O [Geneticin (G418)] | 1.34 ± 0.41

Same assay, conditions: Biolog plate: PM14; well positions: B5-8; ΔrcsB mutant CMS5177; 4 h

Compound | PosmB-lux reporter fold induction
CCCCc1ccc(C(=O)O)nc1 [Fusaric acid] | 1 ± 0.025

Same assay, conditions: Biolog plate: PM14; well positions: B9-12; ΔrcsB mutant CMS5177; 4 h

Compound | PosmB-lux reporter fold induction
O=[As]([O-])([O-])[O-].[Na+].[Na+].[Na+] [Sodium arsenate] | 0.724 ± 0.054

Same assay, conditions: Biolog plate: PM14; well positions: C9-12; ΔrcsB mutant CMS5177; 4 h

Compound | PosmB-lux reporter fold induction
N#CO [Sodium cyanate] | 1.38 ± 0.44

Same assay, conditions: Biolog plate: PM14; well positions: D1-4; ΔrcsB mutant CMS5177; 4 h

Compound | PosmB-lux reporter fold induction
[Cl][Cd][Cl] [Cadmium chloride] | 0.871 ± 0.061

Same assay, conditions: Biolog plate: PM14; well positions: D5-8; ΔrcsB mutant CMS5177; 4 h

Compound | PosmB-lux reporter fold induction
O=C(O)CI [Iodoacetate] | 0.974 ± 0.21

Same assay, conditions: Biolog plate: PM14; well positions: D9-12; ΔrcsB mutant CMS5177; 4 h

Compound | PosmB-lux reporter fold induction
[Na+].[Na+].[O]=[Cr](=[O])([O-])[O][Cr](=[O])(=[O])[O-] [Sodium dichromate] | 1.03 ± 0.33

Same assay, conditions: Biolog plate: PM14; well positions: G9-12; ΔrcsB mutant CMS5177; 4 h

Compound | PosmB-lux reporter fold induction
O=[N+]([O-])[O-].[Na+] [Sodium nitrate] | 2.32 ± 0.21

Same assay, conditions: Biolog plate: PM15; well positions: E9-12; ΔrcsB mutant CMS5177; 4 h

Compound | PosmB-lux reporter fold induction
C[n+]1ccc(-c2cc[n+](C)cc2)cc1 [Methyl viologen] | 1.89 ± 0.16

Same assay, conditions: Biolog plate: PM15; well positions: G5-8; ΔrcsB mutant CMS5177; 4 h

Compound | PosmB-lux reporter fold induction
[N-]=[N+]=[N-] [Sodium azide] | 1.5 ± 0.15

Same assay, conditions: Biolog plate: PM15; well positions: H1-4; ΔrcsB mutant CMS5177; 4 h

Compound | PosmB-lux reporter fold induction
O=[N+]([O-])c1ncc[nH]1 [2-Nitroimidazole] | 1.51 ± 0.7

Same assay, conditions: Biolog plate: PM16; well positions: C1-4; ΔrcsB mutant CMS5177; 4 h

Compound | PosmB-lux reporter fold induction
CN(C)S(=O)(=O)N(SC(F)(Cl)Cl)c1ccccc1 [dichlofluanid] | 2.54 ± 1.7

Same assay, conditions: Biolog plate: PM16; well positions: C9-12; ΔrcsB mutant CMS5177; 4 h

Compound | PosmB-lux reporter fold induction
CCCCCCCCCCCCCCCC[n+]1ccccc1 [cetylpyridinium] | 1.77 ± 0.53

Same assay, conditions: Biolog plate: PM16; well positions: D1-4; ΔrcsB mutant CMS5177; 4 h

Compound | PosmB-lux reporter fold induction
O=[N+]([O-])c1ccc(Cl)c([N+](=O)[O-])c1 [1-chloro-2,4-dinitrobenzene] | 1.75 ± 0.99

Same assay, conditions: Biolog plate: PM16; well positions: F1-4; ΔrcsB mutant CMS5177; 4 h

Compound | PosmB-lux reporter fold induction
O=[Te]([O-])[O-].[K+].[K+] [potassium tellurite] | 1.28 ± 0.43

Same assay, conditions: Biolog plate: PM16; well positions: F5-8; ΔrcsB mutant CMS5177; 4 h

Compound | PosmB-lux reporter fold induction
O=[Se]([O-])[O-].[Na+].[Na+] [sodium selenite] | 1.25 ± 0.21

Same assay, conditions: Biolog plate: PM17; well positions: A5-8; ΔrcsB mutant CMS5177; 4 h

Compound | PosmB-lux reporter fold induction
NC(CCl)C(=O)O [b-chloro-L-alanine hydrochloride] | 1.04 ± 0.15

Same assay, conditions: Biolog plate: PM17; well positions: B5-8; ΔrcsB mutant CMS5177; 4 h

Compound | PosmB-lux reporter fold induction
CNC1CC(N)C(O)C(OC2OC(CO)C(O)C3OC4(OC(C(N)CO)C(O)C(O)C4O)OC23)C1O (stereo not given) [hygromycin B] | 1.37 ± 0.19

Same assay, conditions: Biolog plate: PM17; well positions: C1-4; ΔrcsB mutant CMS5177; 4 h

Compound | PosmB-lux reporter fold induction
Nc1ccncc1 [4-aminopyridine] | 1.95 ± 1.4

Same assay, conditions: Biolog plate: PM17; well positions: D1-4; ΔrcsB mutant CMS5177; 4 h

Compound | PosmB-lux reporter fold induction
CC1=C(C(=O)Nc2ccccc2)S(=O)(=O)CCO1 [oxycarboxin] | 1.01 ± 0.57

Same assay, conditions: Biolog plate: PM17; well positions: D5-8; ΔrcsB mutant CMS5177; 4 h

Compound | PosmB-lux reporter fold induction
Nc1ncn[nH]1 [3-amino-1,2,4-triazole] | 5.84 ± 4.5

Same assay, conditions: Biolog plate: PM17; well positions: G1-4; ΔrcsB mutant CMS5177; 4 h

Compound | PosmB-lux reporter fold induction
O=C(O)CCCc1ccc(N(CCCl)CCCl)cc1 [chlorambucil] | 1.28 ± 0.21

Same assay, conditions: Biolog plate: PM18; well positions: C9-12; ΔrcsB mutant CMS5177; 4 h

Compound | PosmB-lux reporter fold induction
Oc1c(Cl)c(Cl)c(Cl)c(Cl)c1Cl [pentachloro-phenol] | 0.784 ± 0.046

Same assay, conditions: Biolog plate: PM18; well positions: E5-8; ΔrcsB mutant CMS5177; 4 h

Compound | PosmB-lux reporter fold induction
[O-][I+3]([O-])([O-])O [sodium m-periodate] | 1.04 ± 0.24

Same assay, conditions: Biolog plate: PM18; well positions: E9-12; ΔrcsB mutant CMS5177; 4 h

Compound | PosmB-lux reporter fold induction
[Cl][Sb]([Cl])[Cl] [antimony (III) chloride] | 0.481 ± 0.06

Same assay, conditions: Biolog plate: PM18; well positions: F1-4; ΔrcsB mutant CMS5177; 4 h

Compound | PosmB-lux reporter fold induction
NNC(N)=O [semicarbazide] | 3.86 ± 1.5

Same assay, conditions: Biolog plate: PM18; well positions: G1-4; ΔrcsB mutant CMS5177; 4 h

Compound | PosmB-lux reporter fold induction
Oc1cc(Cl)ccc1Oc1ccc(Cl)cc1Cl [triclosan] | 1.05 ± 0.51

Same assay, conditions: Biolog plate: PM18; well positions: G5-8; ΔrcsB mutant CMS5177; 4 h

Compound | PosmB-lux reporter fold induction
Nc1n[nH]c(N)n1 [3,5-diamino-1,2,4-triazole (Guanazole)] | 12 ± 5.6

Same assay, conditions: Biolog plate: PM18; well positions: H5-8; ΔrcsB mutant CMS5177; 4 h

Compound | PosmB-lux reporter fold induction
Oc1ccccc1-c1ccccc1 [2-phenylphenol] | 1.22 ± 0.42

Same assay, conditions: Biolog plate: PM20; well positions: C5-8; ΔrcsB mutant CMS5177; 4 h

Compound | PosmB-lux reporter fold induction
CN1[C@@H]2CC[C@H]1C[C@@H](OC(=O)C(CO)c1ccccc1)C2 (stereo not given in full) [atropine] | 1.49 ± 0.44

Same assay, conditions: Biolog plate: PM20; well positions: E5-8; ΔrcsB mutant CMS5177; 4 h

Compound | PosmB-lux reporter fold induction
CCCCCCCCCCCCNC(=N)N [dodine] | 1.31 ± 0.24

Same assay, conditions: Biolog plate: PM20; well positions: F1-4; ΔrcsB mutant CMS5177; 4 h

Compound | PosmB-lux reporter fold induction
O=c1cc(O)c2ccccc2o1 [4-hydroxyl-coumarin] | 1.62 ± 0.32

Same assay, conditions: Biolog plate: PM20; well positions: G1-4; ΔrcsB mutant CMS5177; 4 h

Compound | PosmB-lux reporter fold induction
O=C1C2CC=CCC2C(=O)N1SC(Cl)(Cl)Cl (stereo not given) [captan] | 1.72 ± 0.34

Same assay, conditions: Biolog plate: PM20; well positions: G9-12; ΔrcsB mutant CMS5177; 4 h

Compound | PosmB-lux reporter fold induction
Oc1cccc2cccnc12 [8-hydroxy-quinoline] | 1.84 ± 0.48

Same assay, conditions: Biolog plate: PM20; well positions: H1-4; ΔrcsB mutant CMS5177; 4 h

Compound | PosmB-lux reporter fold induction
O=C1C=C2C(=CCOC2O)O1 (stereo not given) [patulin] | 2.24 ± 1.1

Same assay, conditions: Biolog plate: PM20; well positions: H5-8; ΔrcsB mutant CMS5177; 4 h

Compound | PosmB-lux reporter fold induction
Cc1ccc(N(SC(F)(Cl)Cl)S(=O)(=O)N(C)C)cc1 [tolylfluanid] | 1.7 ± 0.64
